The AC50 is the concentration giving half of the maximal activity seen.

Structures are written as SMILES. Screen size: about 16,000 compounds; about 5,100 (32%) were called active. Another 25% or so got no clear call; they are omitted. This is one part of the list. Values without a mark were called inactive. The call rests on the fitted dose curve; in most records, active means well fitted curve in the direction sought with a large enough effect; inconclusive means small, poorly fitted or top-dose-only effect, or effect the other way; inactive means no such curve, though single readings can be large or run the other way.
On the % scale 0 is the no-effect control and ±100 the full control effect.

The assay deals with Cytochrome P450 3A4 (Homo sapiens) (UniProt P08684). In words: Cytochrome panel assay with activity outcomes. Conditions: recombinant CYP, pro-luciferin dealkylation, luminescence, p450-cyp3a4; series mostly up to 57.1 µM.
Sequence of Cytochrome P450 3A4 (Homo sapiens) (P08684 whole entry, looked up): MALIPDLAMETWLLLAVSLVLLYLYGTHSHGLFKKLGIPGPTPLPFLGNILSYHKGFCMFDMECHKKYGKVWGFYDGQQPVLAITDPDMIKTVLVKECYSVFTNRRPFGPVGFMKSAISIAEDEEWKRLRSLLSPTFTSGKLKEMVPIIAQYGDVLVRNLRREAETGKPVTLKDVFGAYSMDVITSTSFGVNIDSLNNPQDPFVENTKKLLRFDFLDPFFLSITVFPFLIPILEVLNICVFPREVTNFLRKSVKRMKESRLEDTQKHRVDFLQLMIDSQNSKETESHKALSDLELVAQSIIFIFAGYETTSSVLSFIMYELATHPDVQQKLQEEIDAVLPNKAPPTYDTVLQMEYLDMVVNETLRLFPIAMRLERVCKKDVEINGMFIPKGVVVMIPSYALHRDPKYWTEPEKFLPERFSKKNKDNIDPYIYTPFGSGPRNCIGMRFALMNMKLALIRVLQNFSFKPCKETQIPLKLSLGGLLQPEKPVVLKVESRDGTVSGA
With `COC(=O)C(C(=O)OC)C(C[N+](=O)[O-])c1ccc(OC)c(OC)c1` (configuration not stated), the activity, negative = inhibition was -7.76% [at 2.29 µM].
Take `OC(CCCN1CCCCC1)(c1ccccc1)c1ccccc1`: the AC50 result is “inactive”.
Consider `COc1ccccc1NC(=S)NNC(=O)c1c(Cl)c(C)nn1C`, for which the AC50 is 15.8 µM (active).
For `COc1ccc(CCNC(=O)C2CCCN(Cc3nc(-c4cccc(Cl)c4)oc3C)C2)cc1OC` (configuration not stated), the AC50 is 2 µM (active).
With `Nc1ncnc2c1ncn2[C@@H]1CCCO1`, the AC50 entry is “inactive”.
Still for that read-out and setting: the same measure for `O=C(Nn1cnc2ccccc2c1=O)c1ccc(F)cc1Cl`: “inactive”; for `CC(=O)Nc1ccc(OCC(O)Cn2c3ccccc3c3ccccc32)c(C)c1` (configuration not stated): 3.98 µM (active).
On the same count and under the same terms, the same measure for `O=C1NCC2(CCN(CCc3ccccc3)CC2)O1`: “inactive”; for `Cc1cc(C)c(S(=O)(=O)N2CCN(c3ccc([N+](=O)[O-])c(NCc4ccco4)c3)CC2)c(C)c1`: 7.08 µM (active).
Still for that read-out and setting: the same measure for `CN(C)c1nc2c(c(=O)[nH]c(=O)n2C)n1Cc1ccccc1Br`: “inactive”.
For `Cc1cc(C)cc(N(C(=O)C2CCCC2)C2C=CS(=O)(=O)C2)c1` (configuration not stated), the activity, negative = inhibition is -15.4% [at 2.29 µM].
On to `CSc1nc(C)c(CCOC(=O)c2cccc(C)c2)c(=O)[nH]1`, for which the AC50 result is “inactive”.
Still for that read-out and setting: in the case of `Cc1ccc(-c2cc(-c3nnc(SCC(=O)NC(C)C(C)C)n3N)c3ccccc3n2)cc1` (configuration not stated) it was 14.1 µM (active).
On the same count and under the same terms, the same measure for `CC(C)CC(c1nnnn1C(C)C)N1CCN(c2ccccc2)CC1` (configuration not stated): 3.98 µM (active); for `CC(=O)Nc1nnc(S(N)(=O)=O)s1`: “inactive”; for `CCOc1c2ccc(C(=O)NCc3cc(C(F)(F)F)cc(C(F)(F)F)c3)cc2nn1C`: 12.6 µM (active).
Still for that read-out and setting: in the case of `O=S(=O)(c1ccccc1)c1cnc(-c2cccnc2)nc1-c1ccc(Cl)cc1Cl` it was 2.82 µM (active); in that of `O=c1cc(-c2ccccc2)oc2cc(O)c(O)c(O)c12`, 31.6 µM (active); in that of `Cc1ccccc1OCC(=O)NC(=S)Nc1ccc(Br)c(C)n1`, “inactive”.
Turning to `COc1ccc(NC(=O)NCCCN2CCCCC2C)cc1` (configuration not stated), the AC50 entry is “inactive”.
On the same count and under the same terms, in the case of `CCOc1ccc(C(=O)Cc2cc(OC)c(OC)cc2[N+](=O)[O-])cc1` it was 7.94 µM (active); in that of `O=C(CSc1ccc(Cl)cc1)Nc1ccc(N2CCN(c3ccccc3)CC2)c(F)c1`, “inactive”; in that of `COC(=O)/C=C\c1cc(O)ccc1O`, “inactive”.
Still for that read-out and setting: in the case of `COc1ccc(/C=C/C(=O)Oc2cccc(/C=N/NC(=O)COc3c(C)cccc3C)c2)cc1` it was “inactive”.
On the same count and under the same terms, in the case of `Cc1cccc(C(=O)N/N=C/c2ccc(OCC(=O)N3CCCCC3)cc2)c1` it was 20 µM (active); in that of `COc1ccccc1-c1ccc2ncnc(NCc3cccnc3)c2c1`, 0.631 µM (active); in that of `CN(C)C(=C(C#N)C#N)N1CCN(c2ccc(Cl)c(Cl)c2)CC1`, 8.91 µM (active).
In the case of `O=[N+]([O-])c1ccc(C2=Nn3c(nnc3-c3ccc(Cl)cc3)SC2)o1`, the activity, negative = inhibition is -12.1% [at 11.4 µM].
As to `O=C(Nc1ccc2nc(-c3ccc(Br)o3)[nH]c2c1)c1ccco1`, the AC50 was 14.1 µM (active).
`C#CCn1c(S(=O)(=O)Cc2ccc(OC)cc2)nc(-c2ccccc2)c1-c1ccccc1`: the AC50 was 6.31 µM (active).
On to `CN(C)c1ccc(NC(=O)CSc2nc(N)c(C(=O)Nc3ccc(N(C)C)cc3)s2)cc1`, for which the half-maximal activity concentration (AC50) is 4.47 µM (active).
The same measure, in the same setting: in the case of `CC(=C\C(=O)O)/C(=C/c1ccccc1)C(=O)O` it was “inactive”; in that of `CCn1c(SCc2cccc(C)c2)nnc1-c1ccc(C)cc1`, 8.91 µM (active); in that of `COc1cccc(-c2cc(NCc3cccnc3)ncn2)c1`, 3.98 µM (active).
`CCNc1ncc2nc(C)c(=O)n(C)c2n1`: the AC50 entry is “inactive”.
Take `N#Cc1nc(-c2cccs2)oc1NCc1ccccc1`: the AC50 is 12.6 µM (active).
The same measure, in the same setting: the same measure for `COc1ccc2c(c1)-c1ccccc1S(=O)(=O)N2C`: “inactive”.
Turning to `CCCN=C(N)NCCC[C@H](N)C(=O)O`, the AC50 result is “inactive”.
Regarding `CCCOc1ccc(OCCNC2CCCC2)cc1`, the activity, negative = inhibition was 10% [at 2.29 µM].
As to `CC(C)(C)NC[C@@H](O)COc1ccccc1C1CCCC1`, the AC50 result is “inactive”.
Consider `CC(C)=CC(=O)Nc1nnc(C(C)C)s1`, for which the activity, negative = inhibition is 15.7% [at 2.29 µM].
`COc1ccc(C(=O)N2CCC3(CCN(Cc4ccc(C#N)cc4)CC3)CC2)cc1`: the AC50 entry is “inactive”.
For the molecule `O=c1c(-c2ccc(F)cc2)nc2cncnc2n1C1CC1`, the AC50 result is “inactive”.
Turning to `Cc1[nH]c(N)nc(=S)c1CCC(=O)O`, the activity, negative = inhibition is -2.07% [at 11.4 µM].
Consider `O=C(c1cc(C(F)(F)F)cc(C(F)(F)F)c1)N1CCC2(CCN(Cc3ccccc3)CC2)CC1`, for which the AC50 entry was “inactive”.
Take `c1cncc(CNc2nc(-c3ccc4c(c3)OCO4)nc3ccccc23)c1`: the AC50 was 0.316 µM (active).
Take `O=C(Cc1ccccc1)NC1CCN(S(=O)(=O)c2ccc(C(=O)O)cc2)CC1`: the AC50 entry was “inactive”.
For `CCOCC(=O)Nc1cc(C(=O)Nc2ccccc2)ccc1Cl`, the activity, negative = inhibition is -4.26% [at 2.29 µM].
Still for that read-out and setting: in the case of `C=C(Br)CN(C)CC(=C)Br` it was -1.54% [at 11.4 µM].
As for `Cc1cc(O)c(C(C)C)cc1CN1CCCCC1`, the activity, negative = inhibition is -7.75% [at 11.4 µM].
Consider `COc1ccc(OC)c2[nH]c(=O)c(CCNC(=O)c3ccc(S(=O)(=O)N(C)C)cc3)cc12`, for which the AC50 result is “inactive”.
As for `CCOC(=O)c1[nH]c2cc3c(cc2c1NC(=O)CN1CCC2(CC1)OCCO2)OCO3`, the AC50 entry is “inactive”.
On to `O=C(O)CN1CCN(Cc2ccc(F)cc2Cl)C1=O`, for which the half-maximal activity concentration (AC50) was 2.24 µM (active).
Regarding `CC(C)(C)NC[C@H](O)COc1cccc2[nH]c(=O)[nH]c12`, the AC50 result is “inactive”.
In the case of `NC(Cc1ccccc1)=NCC(=O)O`, the activity, negative = inhibition is -0.223% [at 11.4 µM].
As for `COc1cccc(-c2cc(NCc3ccccc3OC)ncn2)c1`, the AC50 was 15.8 µM (active).
On the same count and under the same terms, in the case of `Cc1ccc(CN2CC34C=CC(O3)C(C(=O)NCc3ccc5c(c3)OCO5)C4C2=O)cc1` (configuration not stated) it was 0.251 µM (active); in that of `COc1cccc(-c2nc(NCc3cccs3)c3ccccc3n2)c1`, 3.16 µM (active).
On to `Brc1ccc2ncnc(Nc3cccc4ccccc34)c2c1`, for which the activity, negative = inhibition is 20.8% [at 2.29 µM].
In the case of `Cc1ccc(-n2c(C)cc(C(=O)CSc3n[nH]c(N)n3)c2C)cc1`, the AC50 was 10 µM (active).
Take `O=C1NCCN1Cc1cccc(Cl)c1`: the AC50 entry was “inactive”.
For `CNC(=S)N1N=C(c2ccc(OC)cc2)CC1c1ccc(N(C)C)cc1` (configuration not stated), the AC50 was 3.98 µM (active).
On the same count and under the same terms, in the case of `CNc1cc(NS(=O)(=O)c2ccc(N)cc2)nc(NC)n1` it was 0.794 µM (active); in that of `COc1ccc2c(c1)c(CC(=O)O)c(C)n2C(=O)c1ccccc1`, “inactive”; in that of `O=C(O)c1ccccc1C(=O)Nc1nccs1`, “inactive”.
Same read-out and setting: the same measure for `O=c1cnc2cnc(Nc3ccccc3)nc2n1CCc1ccccc1`: “inactive”; for `COc1cccc(-c2nccc(N(C)Cc3ccco3)n2)c1`: 20 µM (active).
On the same count and under the same terms, in the case of `CC(/C=N/NC(=O)c1cccc([N+](=O)[O-])c1)=C\c1ccccc1` it was “inactive”; in that of `COc1ccc(CNc2ncnc3ccc(-c4ccc(C(=O)N(C)C)cc4)cc23)c(OC)c1`, 2.51 µM (active); in that of `CCCC[C@H]1C[C@@H]1[C@@H]1N(P(=O)(c2ccccc2)c2ccccc2)[C@](CO)(c2ccccc2)CC12CC2`, 2 µM (active).
Regarding `COc1ccccc1CCn1c(=O)c(-c2cccs2)nc2cncnc21`, the AC50 is 3.16 µM (active).
Take `Cc1nc(NC(=O)c2ccccc2)sc1-c1csc(Nc2ccc(F)cc2)n1`: the AC50 is 10 µM (active).
On the same count and under the same terms, in the case of `CN(C/C=C\c1ccccc1)Cc1cccc2ccccc12` it was “inactive”; in that of `CC(=O)NC1(c2cccc(F)c2)CCN(CC(=O)NC2CCCCC2)CC1`, “inactive”.
The same measure, in the same setting: in the case of `CN1CCN(c2ncc3nc(CCc4ccccc4)c(=O)n(Cc4ccc(F)cc4)c3n2)CC1` it was 5.01 µM (active); in that of `c1ccc(-c2n[nH]c(-c3ccccc3)c2-c2nc3ccccc3[nH]2)cc1`, 2.24 µM (active).
Still for that read-out and setting: in the case of `CC(=O)NS(=O)(=O)c1ccc(NC(=S)NC(=O)C(C)(C)C)cc1` it was “inactive”; in that of `Cc1cc(NC(=O)c2c([N+](=O)[O-])c(C)nn2C)no1`, “inactive”; in that of `Cc1ccccc1-c1cncnc1N1CCN(C)CC1`, 1.58 µM (active).
Take `NCCNC(=S)S`: the activity, negative = inhibition is -20.2% [at 11.4 µM].
Same read-out and setting: in the case of `O=C(NCC1COc2ccccc2O1)C1C2C=CC3(CN(Cc4cccs4)C(=O)C13)O2` (configuration not stated) it was -13.1% [at 2.29 µM].
In the case of `CCOc1ccc2c(c1)nc(SCC(=O)c1ccc(Br)s1)n2C`, the AC50 was 6.31 µM (active).
`CC(C)(N)C(=O)N[C@@H]1C(=O)N2[C@@H]1SC(C)(C)[C@H]2C(=O)O`: the activity, negative = inhibition was -5.57% [at 11.4 µM].
Consider `COc1ccc(CC(=S)N2CCOCC2)cc1OC`, for which the activity, negative = inhibition was -2.8% [at 2.29 µM].
The same measure, in the same setting: the same measure for `CCn1c(CCCc2nc3c([nH]2)c(=O)n(C)c(=O)n3C)nc2c1c(=O)n(C)c(=O)n2C`: -26.8% [at 11.4 µM]; for `C[C@@]1(O)CCOC(=O)C1`: -3.83% [at 25.6 µM].
Turning to `COC(=O)[C@@]1(Cc2ccccc2)[C@H]2c3cc(C(=O)N4CCCC4)n(Cc4cc(F)cc5c4OCOC5)c3C[C@H]2CN1C(=O)c1ccccc1`, the AC50 is 3.98 µM (active).
In the case of `CCN(CC)S(=O)(=O)c1ccc2c(c1)nc(SCC(=O)N1CCOCC1)n2-c1ccccc1OC`, the AC50 was 3.98 µM (active).
As to `O=C(c1cccc(F)c1)N1CCC[C@@]2(CCN(Cc3nccs3)C2)C1`, the AC50 is 7.94 µM (active).
The same measure, in the same setting: the same measure for `COCCNc1ccnc(-c2ccccc2C)n1`: “inactive”.
As for `CN(C)CCn1nnnc1SCC1=C(C(=O)O)N2C(=O)[C@@H](NC(=O)Cc3csc(N)n3)[C@@H]2SC1`, the activity, negative = inhibition is -0.668% [at 25.6 µM].
Turning to `CCOC(=O)C(=CNCC(=O)O)C(=O)OCC`, the AC50 result is “inactive”.
The same measure, in the same setting: the same measure for `Cc1ccc(C(=O)CSc2nc(C)cc(=O)[nH]2)cc1`: “inactive”.
For `COc1ccccc1CNc1nc(-c2ccc3c(c2)OCO3)nc2ccccc12`, the half-maximal activity concentration (AC50) is 1.26 µM (active).
The same measure, in the same setting: in the case of `COc1ccc(CNc2ccnc(-c3ccc4c(c3)OCO4)n2)c(OC)c1` it was 1 µM (active); in that of `CN(C)CCNC(=O)Cn1nc(-c2ccc(Cl)cc2)ccc1=O`, “inactive”.
For `CC1(C)Cc2c(sc3c2C(=O)N(c2ccccc2)C2=NCCN23)CS1`, the AC50 entry was “inactive”.

Values taken from PubChem BioAssay AID1851 (National Center for Advancing Translational Sciences (NCATS), 2009).
